# Measurements published in PubChem BioAssay (Tox21).
# Inconclusive results are not listed. Where a call stands in place of a potency, no number is given. Some compounds were tested as several samples or in several runs, with calls that do not always agree. The source made the active and inactive calls. The call rests on the fitted dose curve; in most records, active means well fitted activation curve with a large enough effect in the repeat runs; inconclusive means weak or mixed curves; inactive means flat fitted curve, though single readings scatter.
# Assay: A CellTox Green Cytotoxicity Assay to monitor cytotoxicity in HepG2 cells - 40 hour (AID 1224879); further: nearly all actives have a fitted effect of over 40% in size
# Conditions: CellTox Green fluorescence; series mostly up to 76.8 µM; cytotoxicity increase: at the top concentration
# Method in brief: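 Real-time, homogeneous cytotoxicity readout: dead-cell DNA staining by CellTox Green in HepG2 monolayers, fluorescence measured at timed intervals up to 40 h of continuous compound exposure.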
# Potency means the concentration at half of the fitted maximal effect.
SMILES,Potency,cytotoxicity increase
N#Cc1cc(Br)c(O)c(Br)c1,inactive,–
CCc1cccc(CC)c1N(COC)C(=O)CCl,–,15.9% (inactive)
CCOc1cc(C=O)ccc1O,inactive,–
N#CC(Br)Br,inactive,–
Clc1nc(Cl)nc(Cl)n1,inactive,–
COP(=O)(OC)OC,19.7 µM (active) and inactive,–
CC(O)CCO (centres undefined),inactive,–
CCN(N=O)C(N)=O,inactive,–
NNC(=S)NN,inactive,–
OCC(O)CO,inactive,–
S=C1NCCN1,inactive,–
CC(C)c1ccc(CO)cc1,inactive,–
Oc1cc(Cl)c(Cl)cc1Cl,–,24.8% (inactive)
CC(C)(OOC(C)(C)c1ccccc1)c1ccccc1,inactive,–
